From PubChem BioAssay
RXFP1 antagonist: RXFP1 (human) relaxin receptor antagonism; Q9HBX9; HEK293-RXFP1, relaxin-stimulated cAMP HTRF, 30 min; active compounds read low; activity change, negative = inhibition, % at 57.5 µM; 350,000 compounds, 0.59% hits; AID 1259400;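 active = activity change of -60% or lower, but not beyond a set lower limit; inconclusive = change between -60% and -40%, or beyond the set limit; inactive = change above -40%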
gsp agonist: agonists of gsp mutant (McCune-Albright syndrome) | Potency, µM (highest dose often 76.9 µM), most hits filed as activators | AID 624287 | gsp mutant cells, cAMP HTRF, 30 min | 340,000 compounds, 0.13% hits; active = well fitted activation curve with a large enough effect; inconclusive = small, poorly fitted or top-dose-only effect, or another doubt; inactive = no such curve, though single readings can be large or run the other way; cell line not stated here;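 also: phosphodiesterase inhibitor Ro 20-1724 added with compounds to block cAMP breakdown; nearly all actives have a fitted effect of over 60% in size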
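Cells in DMEM/10% FBS with G418 were pretreated with compounds in DMSO plus […] (300 uM stock) for 30 min at 37C. cAMP was measured by HTRF (cAMP-d2 plus anti-cAMP antibody-K) after 30 min at room temperature.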
TSHR antagonist: blocks TSH signaling through the human TSH receptor; 330,000 compounds, 0.2% hits; P16473; TSHR-expressing cells, TSH-stimulated cAMP HTRF, 2 h; active compounds read low; activity change, negative = inhibition, % at 11.5 µM; AID 504810;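 active = activity change below a set negative limit, meaning inhibition stronger than a set level, cut at about -70% in these data; inconclusive = activity change between two set negative limits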
Target sequence (P16473 whole entry, looked up): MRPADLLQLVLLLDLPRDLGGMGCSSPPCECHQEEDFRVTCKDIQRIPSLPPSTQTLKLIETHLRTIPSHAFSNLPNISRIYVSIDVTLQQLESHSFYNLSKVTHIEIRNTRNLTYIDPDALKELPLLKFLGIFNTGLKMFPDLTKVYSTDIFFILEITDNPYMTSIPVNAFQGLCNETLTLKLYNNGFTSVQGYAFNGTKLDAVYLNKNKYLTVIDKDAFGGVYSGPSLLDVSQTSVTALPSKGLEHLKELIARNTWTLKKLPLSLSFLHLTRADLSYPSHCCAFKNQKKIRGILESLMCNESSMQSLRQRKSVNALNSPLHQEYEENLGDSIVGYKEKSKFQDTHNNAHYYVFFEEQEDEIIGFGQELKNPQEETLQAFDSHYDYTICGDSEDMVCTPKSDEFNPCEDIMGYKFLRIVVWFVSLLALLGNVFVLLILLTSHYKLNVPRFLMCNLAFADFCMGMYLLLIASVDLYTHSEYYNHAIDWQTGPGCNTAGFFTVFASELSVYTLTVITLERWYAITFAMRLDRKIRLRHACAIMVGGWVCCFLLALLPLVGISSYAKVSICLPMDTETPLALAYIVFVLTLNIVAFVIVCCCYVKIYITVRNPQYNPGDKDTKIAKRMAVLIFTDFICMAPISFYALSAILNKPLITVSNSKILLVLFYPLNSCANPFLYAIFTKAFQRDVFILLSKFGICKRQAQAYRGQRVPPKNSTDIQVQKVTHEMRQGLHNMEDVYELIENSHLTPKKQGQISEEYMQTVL
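Antagonism was scored as loss of TSH-driven cAMP in TSHR cells, stimulated with 4nM TSH (EC80) for 2 hours at 37 deg C and detected by homogeneous HTRF competition immunoassay.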
gsp antag: antagonists of gsp mutant (McCune-Albright syndrome) | gsp-mutant cells, cAMP HTRF, 30 min | Potency, µM (titrated, usually from 76.9 µM), most hits filed as inhibitors | 340,000 compounds, 0.4% hits; calls by dose curve; cell line not stated here;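 also: intracellular cAMP measured with PDE inhibitor Ro 20-1724 present during compound exposure; nearly all actives have a fitted effect of over 65% in size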
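G418-selected cells were plated in DMEM/10% FBS for 16-24 h at 37C, then treated with compounds plus the PDE inhibitor […] (300 uM solution added) for 30 min at 37C. Intracellular cAMP was measured by HTRF after 30 min lysis at room temperature.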
RXFP1 agonist: RXFP1 (human) receptor agonism; 370,000 compounds, 0.3% hits; Potency, µM (doses to about 57.5 µM), usual class: activators; AID 2676; HEK293T-RXFP1 cAMP TR-FRET, 30 min; response scale: percent of porcine relaxin response, buffer zero; active = well fitted activation curve with a large enough effect; inconclusive = small, poorly fitted or top-dose-only effect; also: nearly all actives have a fitted effect of over 60% in size
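HEK293 cells stably expressing RXFP1, treated 30 min at 37C with compounds plus PDE4 inhibitor Ro 20174; cAMP measured by HTRF TR-FRET. Normalized to buffer and 29 nM porcine relaxin; EC50 by Hill fit.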
Large screens that a line does not name were inactive; ! = not active in a repeat; [ ] = dose if it differs, or a comment. The list is not random: actives were taken first. Their share in the collection is about 1%.

CCc1nnc(NC(=O)c2nc(S(=O)(=O)Cc3cccc(C)c3)ncc2Cl)s1	gsp antag 16µM
Cc1ccc(NC(=O)c2cc(N3C(=O)C=CC3=O)ccc2N2CCOCC2)cc1Cl	RXFP1 antagonist -71
CCCCn1c(N)c(N(CCC(C)C)C(=O)CSc2nncn2-c2ccccc2)c(=O)[nH]c1=O	none
CCN(C(=O)Cn1c(C(=O)OC)cc2sccc21)c1cccc(C)c1	none (no result: gsp agonist, TSHR antagonist, gsp antag)
Cc1ccc(C(=O)c2oc3ccccc3c2NC(=O)COc2ccc(C(C)C)cc2)cc1	none (no result: gsp agonist, TSHR antagonist, gsp antag)
Cc1nnc(NC(=O)c2nc(S(=O)(=O)Cc3ccccc3C)ncc2Cl)s1	gsp antag inconclusive
Cc1ccc(NC(=S)N(Cc2cccc(Br)c2)CC2CCC(C(=O)O)CC2)cc1 (stereo not drawn)	gsp antag inconclusive
c1csc(-c2nnc(NC3CCCCC3)c3ccccc23)c1	gsp antag 40µM
COc1ccc(CCNS(=O)(=O)c2cc3c4c(c2)C(C)C(=O)N4CCC3)cc1OC (stereo not drawn)	RXFP1 antagonist -92
CCC1=C(c2ccc(C)cc2)S(=O)(=O)N=C1N1CCC(C(=O)NCc2ccc(N(C)C)cc2)CC1	none (no result: gsp agonist, TSHR antagonist, gsp antag)
COc1ccc(CCNC(=O)c2c([S-])n(-c3ccc(C)cc3)c3cccc[n+]23)cc1	none
Cc1ccc(NC(=O)CCCc2nnc3n(C)c(=O)c4sccc4n23)cc1C	RXFP1 agonist inconclusive (no result: gsp agonist, TSHR antagonist, gsp antag)
COc1cccc(N2CCN(c3cnc4ccccc4n3)CC2)c1	gsp antag 45µM
Cc1ccccc1/C=C1\Sc2ccc(C(=O)N3CCN(c4ccccn4)CC3)cc2N(C)C1=O	gsp antag inconclusive
Brc1ccc(CSc2ncn[nH]2)cc1	gsp antag 32µM
CCCOc1ccc(-c2nc3ccccc3c(=O)o2)cc1	none (no result: RXFP1 antagonist, gsp agonist, TSHR antagonist, gsp antag)
COc1cc(C2c3c(oc4ccccc4c3=O)C(=O)N2c2nccs2)ccc1O (stereo not drawn)	RXFP1 antagonist -105
O=C(Nc1ccsc1C(=O)O)c1cccc(Oc2ccccc2)c1	RXFP1 antagonist -80, TSHR antagonist inconclusive, gsp antag inconclusive
OCCCNc1cc(-c2ccccc2)nc2cc(-c3ccc(F)cc3)nn12	gsp antag 35µM
COc1cccc2[nH]c(C(=O)NCc3ccc4c(c3)CCN4C(=O)c3ccc(F)cc3)cc12	RXFP1 antagonist -68 (no result: gsp agonist, TSHR antagonist, gsp antag)
COc1ccc(OCC(=O)NCc2ccc3c(c2)CCN3C(=O)c2cccc(C)c2)cc1	none (no result: gsp agonist, TSHR antagonist, gsp antag)
O=C1c2cc(S(=O)(=O)NCCO)ccc2-c2ccc(S(=O)(=O)NCCO)cc21	none
COc1ccccc1-c1c(C)nn2c(N3CCCCCC3)cc(C)nc12	gsp antag 35µM (no result: RXFP1 antagonist)
CCOC(=O)Cc1nnc2c(Nc3ccc(Cl)cc3)nc3nonc3n12	TSHR antagonist inconclusive, gsp antag 35µM
CC(C)N(Cc1ccccc1)C(=O)c1cc2ccc3cccnc3c2[nH]1	RXFP1 antagonist -101 (no result: gsp agonist, TSHR antagonist, gsp antag)
COc1cc(C(=O)Nc2ccc(S(=O)(=O)Nc3onc(C)c3C)cc2)cc(OC)c1OC	none
O=[N+]([O-])c1ccccc1CSc1nnc2ccccn12	none
CC(CC(=O)N1CCN(c2cccc(Cl)c2)CC1)S(=O)(=O)c1ccc2c(c1)NC(=O)CO2 (stereo not drawn)	gsp antag 28µM
COc1ccc(CCNC(=O)CCn2c(=O)c3ccccc3n(CC(=O)Nc3ccccc3F)c2=O)cc1OC	none (no result: RXFP1 antagonist, gsp agonist, TSHR antagonist, gsp antag)
Cc1cccc(C)c1N1CCN(C(=O)c2ccc3c(c2)OCO3)CC1	RXFP1 antagonist -62
CC(=O)Nc1c(Cl)cc(Cl)c2c1Cc1cc(Cl)ccc1-2	RXFP1 antagonist -101 (no result: TSHR antagonist, RXFP1 agonist)
Cc1ccc(NC(=S)NC(=O)/C=C/c2ccco2)c(O)c1	RXFP1 antagonist -63
CN(C)CCCNC(=S)N(Cc1cccs1)Cc1cc2cc3c(cc2[nH]c1=O)OCCO3	RXFP1 antagonist -63, gsp agonist inconclusive
O=C(Nc1ccc(N2CCOCC2)c(Cl)c1)c1ccc(Cl)cc1	RXFP1 antagonist -83
CCOC(=O)COc1ccc2nsnc2c1Cl	gsp antag inconclusive
Cc1ccc(S(=O)(=O)N2CCOCC2)cc1NC(=O)c1cc([N+](=O)[O-])ccc1N1CCOCC1	gsp agonist 11µM
CC(C)CCNC(=O)c1ccc(Cn2c(=S)[nH]c3ccccc3c2=O)cc1	RXFP1 antagonist -73
CCCC(=O)Nc1ccc(O)c(C(C)=O)c1	none (no result: gsp agonist, TSHR antagonist, gsp antag, RXFP1 agonist)
Cn1cnnc1Sc1nc2c(c(=O)n(C)c(=O)n2C)n1C	gsp agonist 22µM (no result: TSHR antagonist, RXFP1 agonist)
COc1ccc(C(c2c(C)[nH]n(C(N)=S)c2=O)C(C#N)C#N)cc1 (stereo not drawn)	none
CCn1c(=O)c2sccc2n2c(CCCC(=O)NCCc3ccc(S(N)(=O)=O)cc3)nnc12	gsp agonist inconclusive
CCc1nc(N2CCN(C(=S)NCCCOC)CC2)c2c3c(sc2n1)CCCC3	gsp antag 7.1µM
COc1ccc(NS(=O)(=O)c2ccc3c(c2)Cc2ccccc2-3)cn1	gsp antag 28µM
Cc1ccc(C(=O)NCC(=O)OCCOc2ccccc2Cl)cc1	RXFP1 antagonist -84
O=C1c2cccnc2C(=O)N1Cc1ccc(S(=O)(=O)NCc2ccco2)s1	gsp agonist inconclusive, RXFP1 agonist inconclusive
COc1ccccc1C(=O)Nc1ccc2ccccc2c1	none (no result: TSHR antagonist, RXFP1 agonist)
CCOc1cc(NC(=O)C2CC2)c(OCC)cc1NC(=O)c1cccc(F)c1	TSHR antagonist -89
COc1cc(C2C(C(=O)c3ccc(C)o3)=C(O)C(=O)N2CCN2CCOCC2)ccc1OCCC(C)C (stereo not drawn)	RXFP1 agonist 16µM
Nc1c(C(=O)NCc2ccc3c(c2)OCO3)nnn1CC(=O)Nc1ccc(Br)cc1	RXFP1 antagonist inconclusive, TSHR antagonist -114
CS(=O)(=O)Nc1ccc(C2=NN(C(=O)c3ccccc3)C(c3cccs3)C2)cc1 (stereo not drawn)	gsp agonist inconclusive, gsp antag inconclusive
Cn1c2ccccc2c2cc(/C=N/NC(=O)c3ccc(O)cc3O)ccc21	gsp antag inconclusive
Cn1c(=O)c2c(n3ncnc13)NC(=O)CC2c1cccc(F)c1 (stereo not drawn)	none (no result: RXFP1 antagonist, gsp agonist, TSHR antagonist, gsp antag)
CC1(C)CC(C(CCN(Cc2ccccc2)C(=O)c2ccco2)c2ccc(F)cc2)CCO1 (stereo not drawn)	gsp antag 28µM
C/C(=N\NC(=O)c1ccccc1O)c1ccc(Br)s1	none
O=C(CCCCn1c(=O)c2ccccc2n(Cc2cccc(Cl)c2)c1=O)NCc1ccc2c(c1)OCO2	none (no result: RXFP1 antagonist, gsp agonist, TSHR antagonist, gsp antag)
Cc1cccc(N2CCN(C(=O)c3ccc4c(c3)OCCO4)CC2)c1C	none
O=C(Nc1ccncc1)C1CC(=O)N(c2ccccc2)C1 (stereo not drawn)	none (no result: TSHR antagonist, RXFP1 agonist)
COc1cc(OC)c(NC(=O)c2cc3ccccc3cc2O)cc1Cl	gsp antag 32µM (no result: TSHR antagonist, RXFP1 agonist)
